High-throughput results deposited in PubChem BioAssay by National Center for Advancing Translational Sciences (NCATS).
RORgamma inh: ROR gamma (mouse) transcription inhibition. Potency, µM (series often up to 53.6 µM), for inactives: at the highest dose activity change, negative = inhibition, hits mostly inhibitors. 310,000 compounds, 5.4% hits. P51450. Drosophila S2 Gal4-RORgamma UAS-luciferase reporter, 20 h; also: potency is read from the fitted curve at half-maximal effect; nearly all actives have a fitted effect of over 60% in size
Target sequence (P51450 whole entry, looked up, the tested form may be a part): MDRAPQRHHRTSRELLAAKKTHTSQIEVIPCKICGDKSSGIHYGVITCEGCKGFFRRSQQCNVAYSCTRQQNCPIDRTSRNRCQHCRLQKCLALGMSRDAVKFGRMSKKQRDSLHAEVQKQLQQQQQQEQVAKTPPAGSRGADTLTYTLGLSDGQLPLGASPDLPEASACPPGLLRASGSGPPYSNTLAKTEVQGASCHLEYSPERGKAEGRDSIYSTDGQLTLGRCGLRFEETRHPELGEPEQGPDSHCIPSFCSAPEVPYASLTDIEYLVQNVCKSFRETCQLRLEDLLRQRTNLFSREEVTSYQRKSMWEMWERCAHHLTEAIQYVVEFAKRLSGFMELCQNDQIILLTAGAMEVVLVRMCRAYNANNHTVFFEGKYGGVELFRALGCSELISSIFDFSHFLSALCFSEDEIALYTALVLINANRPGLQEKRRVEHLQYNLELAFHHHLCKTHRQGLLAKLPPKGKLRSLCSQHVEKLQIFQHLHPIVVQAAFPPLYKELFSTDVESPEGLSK
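Drosophila S2 cells stably expressing Gal4-DBD/mouse RORγ fusion under metallothionein promoter plus UAS-luciferase; compound 1 h, then 700 uM CuSO4 induction for 20 h at ambient temperature; inhibition read as reduced luminescence.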
IL1B secr inh: inflammasome signaling inhibition, IL-1 beta readout; THP-1 LPS/ATP IL-1B secretion, AlphaLISA, 16 h; hits give low values; activity change, % at 57.5 µM; 360,000 compounds, 4.7% hits; AID 743279; in the data active = activity change below about -50%; inconclusive = mostly about -30% to -49%
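Secreted IL-1B measured by AlphaLISA bead assay after 16 h compound exposure of THP-1 cells; compounds (final up to 57.5 uM) added 1 h before LPS (250 ng/mL) and ATP (1.25 mM) stimulation; lower signal means less secretion.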
Gal4-VP16 FLuc: counter-screen for ROR gamma inhibitors: Gal4-VP16 reporter. Drosophila S2 Gal4-VP16 UAS-luciferase, luminescence, 20 h. Potency, µM (titrated, usually from 53.6 µM), without a hit: at the highest dose activity, negative = inhibition, hits mostly inhibitors. 310,000 compounds, 3.5% hits. AID 2546;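 also: Gal4-VP16 expression switched on by copper sulfate through the metallothionein promoter; potency is read from the fitted curve at half-maximal effect; nearly all actives have a fitted effect of over 50% in size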
TDP1 cell noCPT: qHTS for Inhibitors of human tyrosyl-DNA phosphodiesterase 1 (TDP1): qHTS in cells in absence of CPT; DT40 Tdp1-/- hTDP1 cells, no CPT, ATP luminescence, 48 h; Potency, µM (titrated, usually from 46.2 µM), for the others: at the top dose activity change, negative = growth inhibition, usual class: inhibitors; 420,000 compounds, 15% hits; also: potency is read from the fitted curve at half-maximal effect; nearly all actives have a fitted effect of over 55% in size
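Growth of hTDP1-complemented DT40 Tdp1-knockout cells is measured by ATP luminescence after at least 48 hr compound exposure at 37 °C, with DMSO substituting for the 20 nM CPT used in the parallel screen.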
LDHA block: inhibitors of human lactate dehydrogenase A; 480,000 compounds, 0.15% hits; activity change, % (values are at about 110 or 230 µM); purified LDHA, NADH/diaphorase-resazurin fluorescence; hits give low values; in the data active = activity change below about -30%; inconclusive = mostly about -25% to -30%;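 also: plate controls were DMSO wells for no effect and wells without enzyme for full effect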
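Human LDH5 at 2 nM final in Tris HCl pH 7.4 with 0.06 mM NADH and 0.2 mM pyruvate, reacted 5 minutes at room temperature. Remaining NADH coupled via diaphorase/resazurin; resorufin fluorescence read at 0 and 20 minutes, normalized to enzyme-free and DMSO wells.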
DT40 TDP1 CPT: DT40-hTDP1 cell growth loss with CPT; chicken DT40 Tdp1-/-;hTDP1 cells + 20 nM CPT, ATP luminescence, 48 h; Potency, µM (top dose mostly 46.2 µM), for the others: top-dose activity change, negative = growth inhibition, actives largely listed as inhibitors; 420,000 compounds, 12% hits; AID 686979; also: potency is read from the fitted curve at half-maximal effect; nearly all actives have a fitted effect of over 55% in size
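Chicken DT40 Tdp1-/- cells complemented with human TDP1, 400 cells/well, exposed to compounds plus 20 nM camptothecin for at least 48 h at 37 C; viability read as ATP content by CellTiter-Glo luminescence.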
Numbers without * were called inactive; ? = inconclusive; / = no result shown. Only some compounds are listed: those with a hit (about 18% of all), similar ones and a draw of the others. Unless noted, calls follow the shape of the dose curve; as a rule, active = well fitted curve in the direction sought with a large enough effect; inconclusive = small, poorly fitted or top-dose-only effect, or another doubt; inactive = no such curve, though single readings can be large; an effect the other way counts as inactive or inconclusive. Unless noted, % is scaled to controls: 0 for no effect and ±100 for the full control effect.

SMILES	RORgamma inh	IL1B secr inh	Gal4-VP16 FLuc	TDP1 cell noCPT	LDHA block	DT40 TDP1 CPT
Cc1ccc(-c2noc(-c3ccc(N4CCCCC4)c([N+](=O)[O-])c3)n2)cc1	/	/	/	21µM*	-3	?
CCOC(=O)C1=C(C)Nc2nc(SCc3ccccc3)nn2C1c1cccs1 (stereo not drawn)	/	/	/	/	-4	/
CC(NC(=O)CN(c1cccc(C(F)(F)F)c1)S(=O)(=O)c1ccc(Cl)c([N+](=O)[O-])c1)c1ccccc1 (stereo not drawn)	?	-91*	?	9.2µM*	0	4.6µM*
Cc1cccc(C(=O)O[C@@H]2[C@H](Cc3ccccc3)NS(=O)(=O)[C@H]3C[C@@H]4C=C[C@]23O4)c1	/	-16	/	23µM*	-3	?
COC(=O)c1sc2ccccc2c1NC(=O)c1ccc(S(=O)(=O)N2CC(C)CC(C)C2)cc1 (stereo not drawn)	-1%	13	-1%	18µM*	1	21µM*
COc1ccc(C2CC(=O)Nc3c(C(=O)O)cn(-c4ccc(F)cc4)c32)cc1O (stereo not drawn)	/	/	/	/	3	/
COc1cc(C(=O)OCC(=O)NC(C)C(C)C)cc(Cl)c1OC (stereo not drawn)	/	/	/	/	-12	/
CCCn1c2ccccc2c2cnn(CC(=O)NC3CCCC(C)C3C)c(=O)c21 (stereo not drawn)	-3%	-5	0%	2.1µM*	-3	?
COc1cccc(CNC(=O)CC2CCN(C(=O)c3[nH]c(C)cc3C)CC2)c1	/	/	/	/	-20	/
N=c1c(C(=O)NCc2ccc(F)cc2)cc2c(=O)n3ccccc3nc2n1Cc1ccco1	22%	-26	?	16µM*	2	16µM*
O=C(CNC(=O)c1ccc2c(c1)OCO2)Nc1ccc2c(c1)Cc1ccccc1-2	/	/	/	/	-7	/
COc1ccc(N2C(=O)CC(NC34CC5CC(CC(C5)C3)C4)C2=O)c(OC)c1 (stereo not drawn)	-32%	8	3%	-2%	-3	6%
CCOc1cc(/C=N/N=C(\N)c2nonc2N)cc(Br)c1OCc1cccc2ccccc12	13µM*	3	?	13µM*	-8	23µM*
Cc1ncc2c(n1)-c1cc(F)ccc1SC2	2%	-4	6%	1%	-3	-5%
CC(=O)Nc1ccc2c(c1)nc(C)n2Cc1ccccc1	-6%	-6	-2%	1%	1	10%
CNC(=O)c1cccc(NC(=O)C2CCCCC2)c1	/	/	/	/	5	/
O=C(c1ccc(Cl)cc1)c1ccc(OCc2cccc3ccccc23)cc1	/	/	/	/	6	/
O=C(N/N=C/c1ccco1)c1cc(-c2ccc3ccccc3c2)n[nH]1	?	-67*	?	23µM*	-10	13µM*
Clc1ccc(OCc2nc(-c3ccccn3)n[nH]2)cc1	-1%	58	-9%	?	5	?
N#Cc1nc(N2CCCCC2)nc(N(c2ccccc2)c2ccccc2)n1	/	/	/	13µM*	-12	11µM*
COc1ccc(-c2nc3ccccc3n2Cc2ccc(Cl)cc2)cc1	/	/	/	21µM*	3	21µM*
Cc1ncc(CN2CCCC(C(=O)Nc3ccc(-c4cccc(F)c4)cc3)C2)cn1 (stereo not drawn)	27%	-87*	-18%	?	3	15µM*
Cc1cccc(C)c1NC(=O)CSc1nnc(Cc2ccccc2)n1-n1cccc1	/	/	/	/	4	/
C/C(=N\NC(=O)COc1ccccc1-c1ccccc1)c1ccccn1	1.1µM*	-7	?	2.6µM*	-4	2.6µM*
CCCc1[nH]nc2c1C(c1ccc(O)cc1OCC)C(C#N)=C(N)O2 (stereo not drawn)	-18%	-76*	-11%	?	2	?
SMILES	RORgamma inh	IL1B secr inh	Gal4-VP16 FLuc	TDP1 cell noCPT	LDHA block	DT40 TDP1 CPT
COc1cc(C2c3c(-c4ccc(C)cc4)n[nH]c3C(=O)N2c2ccc(F)cc2)ccc1O (stereo not drawn)	/	/	/	?	-9	?
CCCN(CCN(C)C)C(=O)Nc1sc(C(=O)OCC)c(C)c1C(=O)OCC	/	/	/	/	-5	/
N#Cc1cccnc1NCCCNc1ccccn1	/	/	/	/	1	/
N=C(N)c1ncccn1	/	/	/	/	-8	/
COc1ccc(CCNC(=O)CN(c2cc(Cl)ccc2C)S(=O)(=O)c2ccccc2)cc1	/	/	/	/	-1	/
CCCCN(C)S(=O)(=O)c1ccc(C(=O)N(CCN(C)C)c2nc3ccc(C)cc3s2)cc1	-16%	-9	18%	-17%	-6	-16%
COCc1[nH]nc2c1C(c1sccc1C)C(C#N)=C(N)O2 (stereo not drawn)	-3%	-81*	-1%	?	-5	-15%
CCN(CC)C(=O)CSc1nc2ccccc2c(=O)n1CC1CCCCC1	11%	-25	-6%	16µM*	0	23µM*
COc1ccc(-c2cc(C(=O)N/N=C/c3ccc(OC)c(COCC(F)(F)C(F)F)c3)c3ccccc3n2)c(OC)c1	-5%	-9	-1%	5.8µM*	0	5.8µM*
Cc1ccccc1OCCCSc1nc2ccccc2[nH]1	?	-81*	?	16µM*	-2	?
CCOc1ccccc1N(C(=O)c1snc(C(N)=O)c1N)C(C(=O)NCCC(C)C)c1ccco1 (stereo not drawn)	7%	-11	-3%	21µM*	-4	?
COc1cccc(CC2(CO)CCN(Cc3ccc(NC(C)=O)cc3)CC2)c1	2%	15	-6%	-16%	-4	1%
Cc1cc(NCc2ccccc2Cl)n2cnnc2n1	/	/	/	9.2µM*	0	12µM*
C/C(=N/NC(=O)c1ccco1)c1ccc(Br)s1	13µM*	-30	?	0%	-8	-14%
Cc1cc2nc(SCC(=O)Nc3ccc(Br)cc3F)[nH]c(=O)c2[nH]1	/	/	/	/	6	/
COc1ccccc1CNc1nc(Nc2ccccc2-n2cccn2)c2sccc2n1	/	-15	/	16µM*	-4	15µM*
CCOc1ccc(CCNC(=O)c2cn(CC)c3ccc(S(=O)(=O)N4CCCCCC4)cc3c2=O)cc1OCC	/	/	/	18µM*	5	?
O=C(Cn1cc(SCc2ccc(F)cc2)c2ccccc21)N1CCOCC1	?	0	?	16µM*	5	?
CCc1ccc(NC(=O)Cn2c(=O)n(CCc3ccccc3)c(=O)c3sc4ccccc4c32)cc1	/	/	/	?	0	?
CN(c1ccc(OCC(=O)OCC(=O)NC2CCCC2)cc1)S(=O)(=O)c1ccc2ccccc2c1	2%	0	0%	-11%	-2	-21%
COc1ccc(-c2cnc(SCC(=O)Nc3ccc4c(c3)OCO4)n2Cc2ccco2)cc1	32%	-73*	-2%	18µM*	-7	18µM*
